Laboratory results from PubChem BioAssay (EPA / NIEHS).
Activity calls are given as the source filed them. Rule for the calls: active = hit-call score of the fitted dose curve at least 0.9, where 1 is the maximum; inactive = score below 0.9.

Read-out: CFLAR gene, CFLAR (gene 8837)
Assay: LTEA_HepaRG_CFLAR: Life Technologies and Expression Analysis (LTEA) Assay for CFLAR gene using HepaRG (AID 2283455)
Settings: mRNA level, 48 h; actives raise or lower the signal
Method: LTEA_HepaRG is a cell based, multiplexed-readout assay that uses HepaRG, a human liver cell line, with measurements taken at 48 hours after chemical dosing on a 96-well plate.LTEA_HepaRG_CFLAR is one of 102 assay component(s) measured in the LTEA HepaRG cell culture assay. It is a marker of Cell proliferation, survival, death.Data from the assay component LTEA_HepaRG_CFLAR was analyzed into 1 endpoint. This assay endpoint, LTEA_HepaRG_CFLAR, was analyzed with bidirectional fitting relative to DMSO as the negative control and baseline of activity. Using a type of inducible reporter, measures of mRNA induction for gain or loss-of-signal activity can be used to understand regulation of transcription factor activity. To generalize the intended target to other relatable targets, this assay endpoint is annotated to the cell cycle intended target family, where the subfamily is Cell proliferation, survival, death.
A total of 1060 chemcials from the ToxCast library were tested in eight-point concentration-response experiments. Cell culture and cytotoxicity assays were conducted at Thermo Fisher Scientific's Custom Services facility (Madison, WI). A single lot of human HepaRG cells (Thermo Fisher Scientific, Frederick, MD) was used for the cell culture experiments. 96-well format collagen type I coated plates of human HepaRG cells were prepared using established methods. Briefly, cryopreserved HepaRG cells were thawed, plated at a density of approximately 100,000 cells/well in HepaRG Thaw, Plate, and General Purpose media (HPRG770, Thermo Fisher Scientific), and incubated for 48 hours. 0.5% DMSO was selected as vehicle control to balance the requisite need of DMSO in HepaRG cultures to maintain differentiation (for example, baseline metabolism, proportions of hepatocytes vs. cholangiocytes), while enabling further hepatic receptor pathway activation (for example, PXR and CAR) in response to chemical exposure. 48 hours after plating, the culture medium was replaced with HepaRG Serum-Free Incudtion Media. Cells were exposed to each test chemical in duplicate and maintained in CO2 incubators for another 48 hours. Chemical plates were thawed to room temperature and 200x concentrations of treatment groups were prepared. 8-point conentration-reponse curves were made with the highest exposure at 100 uM, followed by half-log dilutions, all in 0.5% DMSO. Each test plate contained variouse controls, induction positive controls (1mM phenobarbital), cytotoxicity positive controls ([…] aflatoxin B1), vehicle controls (0.5% DMSO), and total lysis controls (0.5% DMSO). Cell morphology images were taken using an Essen IncuCyte FLR automated microscope, with six 96-well plates imaged in about 24 minutes. Images were captured and exported and JPEG files. Spent culture media was transfered to black-well plates for the LDH assay, and remaining media was sorted at -80 C for later use. Cells were treated with RLT buffer and frozen until shipped for gene expression analysis. Total RNA was isolated from the cell suspension in 75 uL of Buffer RLT (Qiagen, Germantown, MD 20874) by Quintiles/Expression Analysis (Durham, NC) using a custom isolation procedure. Total RNA from each plate well was transferred to a preamplification plate. Fluidigm's 96.96 Dynamic ArrayTM (Fluidigm, Amsterdam, the Netherlands) technology was used for gene expression analyses by quantitative reverse transcription polymerase chain reaction (qRT-PCR, performed by Quintiles/Expression Analysis, Durham, NC)89. Standard TaqManTM Assays (Applied Biosystems/ThermoFisher Scientific, Foster City, CA) were used to assess the expression of 93 genes selected based on their selectivity and sensitivity to important hepatic receptors known to be modulated by environmental chemicals; importance in human hepatocyte functionality; and hepatotoxicity. […]

Compound	outcome	AC50
CCCCC(CC)COC(=O)c1ccc(C(=O)OCC(CC)CCCC)cc1 (stereo not given)	inactive	–
CC(O)CN(CCN(CC(C)O)CC(C)O)CC(C)O (stereo not given)	inactive	–
COc1cccc(-c2ccc(/C=C\CN3CCCCCC3)cc2Cl)c1	inactive	–
O=C(CCCCCCCCc1cccnc1)N1CCC(C=C(c2ccccc2)c2ccccc2)CC1	inactive	–
Nc1cccc(N)c1	inactive	–
CC(=O)OC[C@H]1O[C@@](COC(C)=O)(O[C@H]2O[C@H](COC(C)=O)[C@@H](OC(C)=O)[C@H](OC(C)=O)[C@H]2OC(C)=O)[C@@H](OC(C)=O)[C@@H]1OC(C)=O	inactive	–
CCOC(=O)CC(CC(=O)OCC)(OC(C)=O)C(=O)OCC	inactive	–
Cn1cnc([N+](=O)[O-])c1Sc1ncnc2nc[nH]c12	inactive	–
CCC(C)(C)C(=O)O[C@H]1C[C@@H](C)C=C2C=C[C@H](C)[C@H](CC[C@@H]3C[C@@H](O)CC(=O)O3)[C@H]21	inactive	–
CCn1nc(Cc2ccccc2)cc1C1CCN(C[C@H]2C[C@H](N(C)[C@@H](C(=O)O)C(C)C)C[C@@H]2c2cccc(F)c2)CC1	inactive	–
O=P(OC(CCl)CCl)(OC(CCl)CCl)OC(CCl)CCl	inactive	–
O=C(NS(=O)(=O)/C=C/c1ccccc1)c1ccc(F)cc1Cl	inactive	–
CC(C)=CCC/C(C)=C/CO	inactive	–
CC1=CC(=O)CC(C)(C)C1	inactive	–
CC(=O)OCCC(C)C	inactive	–
CCOc1cccc(-n2cc(C(=O)N3CCN(c4cc(C(=O)O)c5ccccc5c4)CC3)nc2-c2ccc(C)cc2)c1	–	84 µM (active)
Nc1ccc(Nc2ccccc2)cc1	inactive	–
O=C(O)CCN(C1(C(=O)NO)CCCC1)S(=O)(=O)c1ccc(Oc2ccc(F)cc2)cc1	inactive	–
CCNc1ccccc1	inactive	–
O=c1n(CC2CO2)c(=O)n(CC2CO2)c(=O)n1CC1CO1 (stereo not given)	inactive	–

Compound	outcome	AC50
CC/C(=C\C(=N/O)C(N)=O)C(C)[N+](=O)[O-] (stereo not given)	inactive	–
CC(C)CCCCCCOC(=O)c1ccc(C(=O)OCCCCCCC(C)C)c(C(=O)OCCCCCCC(C)C)c1	inactive	–
O=C1OC(=O)C2C3C=CC(C3)C12 (stereo not given)	inactive	–
COc1ccc(/C=C/S(=O)(=O)NC(=O)c2ccc(C)cc2Cl)cc1	inactive	–
COc1ccc(-n2nc(C(F)F)cc2-c2ccc(S(C)=O)cc2)cc1 (stereo not given)	inactive	–
CNCc1ccc(NC(=O)c2c[nH]c3c2C(=O)CCC3)cc1	inactive	–
Nc1nc2ncc(CNc3ccc(C(=O)N[C@@H](CCC(=O)O)C(=O)O)cc3)nc2c(=O)[nH]1	inactive	–
CC(C)=CCCC(C)=CC=O	inactive	–
O=C(O)c1cccc(Oc2ccccc2)c1	inactive	–
CC(C)c1cccc(C(C)C)c1N1C(=O)c2ccc(O)cc2C1=O	inactive	–
CCCCCCCCCCCCc1ccccc1	inactive	–
CCCCCCCCO	inactive	–
CN(C)c1ccc(N=NS(=O)(=O)O)cc1	inactive	–
CCCN(C1CCN(C(=O)C2CCNCC2)CC1)[C@@H]1CCc2ccc(OC)cc2C1	–	50 µM (active)
O=C(OC[C@H]1O[C@@H](OC(=O)c2cc(O)c(O)c(OC(=O)c3cc(O)c(O)c(O)c3)c2)[C@H](OC(=O)c2cc(O)c(O)c(OC(=O)c3cc(O)c(O)c(O)c3)c2)[C@@H](OC(=O)c2cc(O)c(O)c(OC(=O)c3cc(O)c(O)c(O)c3)c2)[C@@H]1OC(=O)c1cc(O)c(O)c(OC(=O)c2cc(O)c(O)c(O)c2)c1)c1cc(O)c(O)c(OC(=O)c2cc(O)c(O)c(O)c2)c1	inactive	–
CN(C)c1ccc(Cc2ccc(N(C)C)cc2)cc1	inactive	–
C=CC(=C)CCC=C(C)C	inactive	–
CC[C@H]1CC[C@H](NCc2cc3c(cc2OC)[C@H]2C[C@H]2C(=O)N3C)[C@H](c2ccccc2)N1	inactive	–
COCCOc1cc2cc(C(=O)NC3CCN(C(C)C)CC3)n(CC(=O)Nc3ccc(Cl)cn3)c2cn1	–	31.4 µM (active)
Cn1c(=O)c2c(ncn2C)n(C)c1=O	inactive	–
